Source: PMC5540273 (PLoS ONE, 2017)

How the values were obtained:
Conditions in all cases: concentration: 1 μM, replicates: in singlicate; n = 1
PDPK1 = system: PDPK1
PFTAIRE2 = system: PFTAIRE2
PFTK1 = system: T1, PFTK1
T1 construct: gene CDK14

PHKG1 = system: PHKG1
PHKG2 = system: PHKG2
PIK3C2B = system: PIK3C2B
PIK3C2G = system: PIK3C2G
PIK3CA = system: PIK3CA
PIK3CB = system: PIK3CB
PIK3CD = system: PIK3CD
PIK3CG = system: PIK3CG
PIK4CB = system: T2, PIK4CB
T2 construct: gene PI4KB

PIKFYVE = system: PIKFYVE
PIM1 = system: PIM1
PIM2 = system: PIM2
PIM3 = system: PIM3
PIP5K1A = system: PIP5K1A
PIP5K1C = system: PIP5K1C
PIP5K2B = system: PIP5K2B
PIP5K2C = system: T3, PIP5K2C
T3 construct: gene PIP4K2C
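Note: KINOMEscan kinase panel screen.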

SMILES | %Inh (PDPK1) | %Inh (PFTAIRE2) | %Inh (PFTK1) | %Inh (PHKG1) | %Inh (PHKG2) | %Inh (PIK3C2B) | %Inh (PIK3C2G) | %Inh (PIK3CA) | %Inh (PIK3CB) | %Inh (PIK3CD) | %Inh (PIK3CG) | %Inh (PIK4CB) | %Inh (PIKFYVE) | %Inh (PIM1) | %Inh (PIM2) | %Inh (PIM3) | %Inh (PIP5K1A) | %Inh (PIP5K1C) | %Inh (PIP5K2B) | %Inh (PIP5K2C)
O=C(Nc1ccc2c(c1)OCO2)NC1CCN(c2ccnc(NCc3ccc(F)cc3)n2)CC1 [GSK1379859] | 0% | 10% | 14% | 0% | 0% | 0% | 0% | 0% | 0% | 0% | 0% | 2% | 0% | 8% | 0% | 0% | 0% | 19% | 2% | 0%
Nc1ncnc2c1ncn2-c1cccc2ccccc12 [SKF-97184] | 0% | 0% | 1% | 0% | 0% | 7% | 0% | 2% | 0% | 0% | 3% | 0% | 40% | 0% | 32% | 0% | 0% | 11% | 0% | 0%
COc1cc2nccc(Nc3cccc(Oc4ccccc4)c3)c2cc1OC.Cl [GW284543] | 0% | 31% | 2% | 2% | 0% | 39% | 0% | 0% | 0% | 55% | 0% | 0% | 29% | 0% | 0% | 0% | 0% | 48% | 18% | 8%
Cc1cccc(-c2cc(-c3c[nH]nc3-c3ccccn3)ccn2)c1 [GW679395] | 0% | 1% | 11% | 0% | 0% | 1% | 0% | 0% | 0% | 0% | 0% | 0% | 0% | 20% | 0% | 0% | 35% | 54% | 0% | 39%
CCCNC(=O)Nc1ccc(Oc2ncnc3ccn(C)c23)cc1 | 0% | 10% | 0% | 0% | 0% | 19% | 27% | 14% | 0% | 30% | 12% | 0% | 0% | 0% | 5% | 0% | 0% | 17% | 47% | 27%
CCC(=O)c1c(-c2ccccc2)c2cc(Cl)ccc2c(=O)n1Cc1ccc(C(=O)O)cc1 | 0% | 0% | 0% | 0% | 0% | 0% | 0% | 0% | 3% | 0% | 0% | 0% | 0% | 0% | 0% | 0% | 18% | 15% | 0% | 16%
O=C(Nc1n[nH]c2cc(-c3ccccc3F)ccc12)C1CC1 [SB-733371] | 0% | 12% | 0% | 0% | 0% | 2% | 3% | 0% | 18% | 0% | 6% | 0% | 10% | 0% | 0% | 0% | 32% | 0% | 24% | 0%
COc1cc2nccc(Nc3ccc(OCc4ccc(NC(C)=O)cc4)cc3)c2cc1OC.Cl [GW440135] | 22% | 77% | 0% | 0% | 5% | 17% | 0% | 7% | 0% | 0% | 7% | 4% | 0% | 8% | 0% | 0% | 15% | 32% | 22% | 25%
COc1ccc(-c2cc3c(C)nc(N)nc3n([C@H]3CC[C@H](O)CC3)c2=O)cn1 | 0% | 0% | 0% | 9% | 1% | 99.6% | 98.8% | 99.7% | 100% | 94.1% | 100% | 93.9% | 45% | 5% | 0% | 6% | 2% | 0% | 2% | 38%
CCC(=O)c1c(-c2ccccc2)c2cc(Cl)ccc2c(=O)n1Cc1cc(S(C)(=O)=O)n(CC(N)=O)n1 | 31% | 0% | 11% | 0% | 0% | 0% | 0% | 0% | 0% | 0% | 0% | 0% | 17% | 18% | 2% | 9% | 0% | 33% | 8% | 19%
COc1cc2ncn(-c3cc(OCc4ccc(S(C)(=O)=O)cc4)c(C(N)=O)s3)c2cc1OC [GW869979] | 0% | 0% | 0% | 10% | 0% | 0% | 29% | 0% | 30% | 16% | 26% | 18% | 14% | 0% | 0% | 0% | 0% | 39% | 16% | 0%
